# KDM5B inhibitor: inhibitors of human KDM5B histone demethylase | Q9UGL1 | 220,000 tested, 2.6% active | Potency, µM (doses to about 57.7 µM), actives largely listed as inhibitors | KDM5B demethylase, FDH-coupled NADH fluorescence (FDH is formaldehyde dehydrogenase); active = well fitted inhibition curve with a large enough effect; note: 0% is about no effect; nearly all actives have a fitted effect of over 70% in size
#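 Inhibition is measured as reduced NADH fluorescence generation from FDH coupling to formaldehyde release. Truncated KDM5BΔAP at 200 nM final acts on H3K4me3 peptide (12.5 µM in substrate mix) in pH 7.5 HEPES buffer with Tween-20, 30 min, room temperature.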
# The depositor's hits bear a star; i = inactive; + = active, no number. The entries come from a sample that favours hits as a whole. Potency is the fitted concentration of half-maximal effect.
SMILES,KDM5B inhibitor
Cc1ncsc1CCNC(=O)c1ccc2nc(-c3ccccc3)cn2c1,25µM*
CC(C)N1C(=O)CO[C@H](c2ccc(NC(=O)c3ccc(C#N)cc3)cc2)[C@H]1CO,i
COc1ccccc1CNC(=O)c1cc(C)nc2ccccc12,i
O=C(NCCc1ccccc1F)C1CN(c2cccc(Cl)c2)C(=O)N1 (centres undefined),i
O=C(NCC1CCCO1)c1ccc(-c2nnc(-c3ccccc3)o2)cc1 (centres undefined),i
O=C(NCc1ccnc(OCC(F)(F)F)c1)c1cccs1,i
N#Cc1sc2ncccc2c1N,i
O=C(c1ccccn1)N1CCn2c(nn(-c3ccc(Cl)cc3)c2=O)C1,i
O=[S+]1([O-])NC2(CCN(Cc3ccccn3)CC2)COc2ccccc21,i
COc1ccccc1OC(C)C(=O)Nc1ccccc1C(=O)NCC1CCCO1 (centres undefined),i
CCCCCCCNCCCCCCC,i
O=C(Cc1cccnc1)N1CCCCCCn2c(nnc2-c2ccc(F)cc2)CC1,i
Cc1cccc(NC(=O)c2cnc3ccccc3n2)n1,i
COCCOc1ccc(-c2nc(C)ccc2OC)cc1,25µM*
CCCn1c(=O)c2sc(N3CCCC3)nc2n(CC(=O)Nc2ccc3c(c2)OCO3)c1=O,i
COc1ccccc1CNC(=O)c1ccc2c(c1)OCO2,i
COCCOC1CN(C2CCN(C(=O)c3nn(C)c4ccccc34)CC2)C12CCCCC2 (centres undefined),i
COC(=O)CNC(=O)Cn1ccc2ccc(Cl)cc21,i
O=S(=O)(Nc1nc2ccccc2nc1Nc1ccccc1F)c1cccs1,i
Cc1cccc(-n2ncc(C(=O)N3CCOCC3)c2C2CCN(C(=O)OC(C)(C)C)CC2)c1,i
CCC(=O)N1CCc2sc(C(=O)NCc3ccc4c(c3)OCO4)cc2C1,i
O=C1CC(c2ccccc2)N(C(=O)C2CC2)CCCN(C(=O)c2ccc3cc[nH]c3c2)CCN1 (centres undefined),28µM*
Cc1cccc(-c2noc(C34CC5CC(CC(C5)C3)C4)n2)c1,i
COC(=O)CNC(=O)C1CCc2nnc(CNC(=O)c3ccccc3)n21 (centres undefined),i
CCOc1ccc2c(c1)cc(C(=O)Nc1ccccc1OCC)n2C,i
SMILES,KDM5B inhibitor
O=C1NC(=NC2CCCCC2)C2(CCCN(CC3CC3)C2)N1c1cc(F)cc(F)c1 (centres undefined),i
Cc1ccc(NC(=O)C2CC(=O)N(c3n[nH]c4cccc(F)c34)C2)cc1C (centres undefined),18µM*
COc1ccc(CCc2nc3nccc(-c4ccc(OC)cc4)n3n2)cc1,25µM*
C#Cc1cccc(NC(=O)C(C)OCC)c1 (centres undefined),i
O=C(NCC1CC1)c1cccc(OC2CN(Cc3ccncc3F)C2)c1,i
CCn1cc(CN2CCN(C(=O)CCc3ccccc3)CC2)ccc1=O,7.1µM*
COc1cc(CC(=O)OCc2ccccc2Br)cc(OC)c1OC,i
COc1ccc(C(=O)N[C@H](c2cccs2)C2CC(O)C2)c(F)c1F (some centres undefined),i
CCCC(=O)NCc1nnnn1-c1ccc(OCC)cc1,i
c1ccc(Nc2cc3c(cn2)CN(Cc2ccsc2)CCN3)cc1,40µM*
CCCOc1ccc(-c2nonc2NC(=O)c2cc(OC)c(OC)c(OC)c2)cc1OCCC,i
COc1ccc(C(=O)N[C@H]2[C@H](O)[C@H](O)C[C@@H]2c2cccnc2)cc1,i
Cc1ccc(Nc2c(-c3ccc(N4CCOCC4)cc3)nc3ncccn23)cc1,i
O=C(Cn1ccn2nc(-c3ccc4c(c3)OCO4)cc2c1=O)NCc1ccco1,i
Cc1ccc2c(=O)cc(C(=O)Nc3nnc(CC(C)C)s3)oc2c1,i
Cc1ccc(C)c(C(=O)NCc2nnc3cc(-c4nc(C)no4)ccn23)c1,25µM*
CCC(=O)N1CC(C(=O)Nc2ccccn2)C2(CCOCC2)C1 (centres undefined),i
C#CCN(C(=O)Cn1c(=O)c2c(ncn2C)n(C)c1=O)C1CCCCC1,i
CC(C)CCn1c(N2CCC(C(N)=O)CC2)nc2c1c(=O)n(C)c(=O)n2C,i
N#Cc1cccc(COC(=O)c2c[nH]c3ccccc23)c1,i
Cc1cc2cc(-c3c(C)noc3C)nc(Nc3ccc(Cl)cc3)c2o1,22µM*
O=C1N(Cc2ccc(Cl)cc2)CCCN1c1cccc(C(=O)N2CCc3ccccc32)c1,i
CN(C1CCc2nn(CC3CC3)c(=O)n2CC1)S(=O)(=O)Cc1ccccc1 (centres undefined),i
COc1cccc(Nc2ncc3c(n2)C(C)(C(=O)NCC2CC2)CC3)c1 (centres undefined),i
COCCOc1cc(-c2noc([C@@H]3CCCN3Cc3ccc(NC(C)=O)cc3)n2)ccn1,i
SMILES,KDM5B inhibitor
CC(NC(=O)CCc1ncc(-c2ccc(F)cc2F)o1)c1ccc2c(c1)OCO2 (centres undefined),i
CN(C)C[C@@H]1CN(c2ccncn2)C[C@H]1NC(=O)Cc1cccs1,i
O=C(NCc1ccccc1)c1ccc2ccccc2n1,i
CC1(C(=O)Nc2ccc(C(N)=O)cc2)CCCc2cnc(Nc3ccccc3)nc21 (centres undefined),i
O=C(c1cc2ccccc2oc1=O)N(Cc1ccco1)Cc1ccccc1Cl,i
COc1ccc(OCC2(C)COc3ccc(C(=O)N4C[C@@H](C)O[C@@H](C)C4)cc3N2)cc1 (some centres undefined),i
O=C(NC1CC1)c1nc(-c2ccc(F)cc2)c2cnccn12,35µM*
Clc1ccc(-c2nnc3ccc(SCc4ccco4)nn23)cc1,i
Cc1ccccc1N1CCN(C(=O)c2cc3n(n2)CC(c2ccc(Cl)cc2)OC3)CC1 (centres undefined),i
O=C(Cc1c[nH]c2ncc(-c3cccc(CO)c3)cc12)N1CCOCC1,28µM*
COc1ccccc1CCC(=O)Nc1cccn2nc(C(C)C)nc12,i
COc1cccc(C(=O)NC2CCN(c3cc(-c4cccs4)[nH]n3)CC2)c1OC,i
COc1ccc(CNC(=O)CC[C@]23CC[C@](C)(O)C[C@H]2C(C)(C)C[C@@H]3NC(=O)c2cccc(F)c2)cc1,i
O=C(O)c1ccccc1SCc1ccccc1Cl,i
Cc1ccc(NC(=O)CCc2ccc(C)s2)c(C)c1,i
C#CCNC(=O)c1nc(-c2ccc([S+](C)(=O)[O-])cc2)c2cnccn12,+
O=C(c1ccccc1)N1CCN(C(=O)c2ccc3c(c2)OCO3)CC1,i
CCCCn1c(N2CCN(Cc3c(F)cccc3Cl)CC2)nc2c1c(=O)[nH]c(=O)n2C,i
CS(=O)(=O)c1ccc(Cl)c(NC(=O)CCCc2cccs2)c1,i
CCn1c(C2CCCN(Cc3ccccn3)C2)nn(C)c1=O (centres undefined),i
CNC(=S)N/N=C(/C)c1ccc([N+](=O)[O-])cc1,i
Cc1noc(C)c1S(=O)(=O)N1CCCC2(C1)Nc1cccnc1NC2=NC1CCCC1 (centres undefined),22µM*
CN1CCC(NC2(Cc3cc(-c4ccccn4)on3)COC2)CC1,i
O=S1(=O)NCC2(CCN(Cc3ccoc3)CC2)Oc2ncccc21,50µM*
